An excerpt weighted towards active compounds, which were near 1.4% of everything screened.
TCR act: Activators of T cell receptors: qHTS campaign; primary human leukocytes, anti-CD3, IL-2 HTRF, 48 h; 330,000 tested, under 10 active; Potency, µM (series often up to 9.22 µM), without a hit: top-dose activation of IL-2 secretion, actives largely listed as activators; also: % of control where 0% means no effect
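HTRF read-out of IL-2 secretion: europium cryptate donor excited at 320nm, d2 acceptor emission at 665nm. Cells were primary human leukocytes incubated 48 hr with compounds and a-CD3 beads, supplying TCR signal only.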
N370S GC mod: qHTS Assay for Inhibitors and Activators of N370S glucocerebrosidase as a Potential Chaperone Treatment of Gaucher Disease; N370S GC spleen homogenate, 4MU-glucoside fluorescence; Potency, µM (series often up to 59.4 µM), for the others: at the top dose activity change, negative = inhibition, actives largely listed as inhibitors; Lysosomal acid glucosylceramidase (Homo sapiens), P04062; 330,000 tested, 0.092% active;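 also: potency is read from the fitted curve at half-maximal effect; 0% = full enzyme activity and -100% = no enzyme basal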
BRCA1 expr act: qHTS Assay to Identify Small Molecule Activators of BRCA1 Expression; MCF7-BRCA1-FFLuc reporter, luminescence, 48 h; response scale: scaled: vehicle 0%, 10 µM genistein 100%; Potency, µM (top dose mostly 46.1 µM), for inactives: at the top dose activation, hits mostly activators; 380,000 tested, 1.1% active; also: potency is read from the fitted curve at half-maximal effect; nearly all actives have a fitted effect of over 80% in size
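Luminescence from a BRCA1-driven firefly luciferase in MCF7 cells was read after 48 h compound exposure at 37 C. Data normalized against DMSO and a 10microM genistein activation control, then curve-fitted across the titration.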
GLS inhibitor: qHTS for Inhibitors of Glutaminase (GLS); AID 624170, 2012; Glutaminase kidney isoform, mitochondrial (Homo sapiens), O94925; Potency, µM (highest dose often 45.5 µM), for inactives: at the highest dose activity change, negative = inhibition, usual class: inhibitors; 410,000 tested, 0.21% active; GLS enzymatic activity, qHTS titration; also: potency is read from the fitted curve at half-maximal effect; % is scaled to controls: 0 for no effect and ±100 for the full control effect
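Compounds were pin-transferred onto hKGA, after which L-glutamine (1 mM solution) and a detection mix of glutamate oxidase, HRP and Amplex Red were added. Initial and 30 min RT fluorescence reads were collected.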
p53 reactivator: qHTS assay for re-activators of p53 using a Luc reporter | 320,000 tested, 0.063% active | AID 504706, 2011 | Potency, µM (top dose mostly 92.2 µM), without a hit: at the highest dose activity change, positive = activation, most hits filed as activators | H1299 p53-A138V BP100-luciferase reporter, luminescence, 24 h; also: potency is read from the fitted curve at half-maximal effect; % of control where 0% means no effect; nearly all actives have a fitted effect of over 45% in size
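p53-null H1299 cells stably carrying temperature-sensitive p53-A138V and a BP100-luciferase reporter were pinned with compounds (4-point, 1:5 series) and held 24 hrs at 37 deg C. Luminescence was read 10 min after detection reagent.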
TSHR antag: Antagonists of the Thyroid Stimulating Hormone Receptor: HTS campaign; Thyrotropin receptor (Homo sapiens), P16473; activity change, negative = inhibition, % at 11.5 µM; 330,000 tested, 0.2% active; TSHR-expressing cells, TSH-stimulated cAMP HTRF, 2 h; stronger effect = lower value; AID 504810, 2011;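 active = activity change below a set negative limit, meaning inhibition stronger than a set level, cut at about -70% in these data; inconclusive = activity change between two set negative limits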; also: % is scaled to controls: 0 for no effect and ±100 for the full control effect
Target sequence (P16473 whole entry, looked up): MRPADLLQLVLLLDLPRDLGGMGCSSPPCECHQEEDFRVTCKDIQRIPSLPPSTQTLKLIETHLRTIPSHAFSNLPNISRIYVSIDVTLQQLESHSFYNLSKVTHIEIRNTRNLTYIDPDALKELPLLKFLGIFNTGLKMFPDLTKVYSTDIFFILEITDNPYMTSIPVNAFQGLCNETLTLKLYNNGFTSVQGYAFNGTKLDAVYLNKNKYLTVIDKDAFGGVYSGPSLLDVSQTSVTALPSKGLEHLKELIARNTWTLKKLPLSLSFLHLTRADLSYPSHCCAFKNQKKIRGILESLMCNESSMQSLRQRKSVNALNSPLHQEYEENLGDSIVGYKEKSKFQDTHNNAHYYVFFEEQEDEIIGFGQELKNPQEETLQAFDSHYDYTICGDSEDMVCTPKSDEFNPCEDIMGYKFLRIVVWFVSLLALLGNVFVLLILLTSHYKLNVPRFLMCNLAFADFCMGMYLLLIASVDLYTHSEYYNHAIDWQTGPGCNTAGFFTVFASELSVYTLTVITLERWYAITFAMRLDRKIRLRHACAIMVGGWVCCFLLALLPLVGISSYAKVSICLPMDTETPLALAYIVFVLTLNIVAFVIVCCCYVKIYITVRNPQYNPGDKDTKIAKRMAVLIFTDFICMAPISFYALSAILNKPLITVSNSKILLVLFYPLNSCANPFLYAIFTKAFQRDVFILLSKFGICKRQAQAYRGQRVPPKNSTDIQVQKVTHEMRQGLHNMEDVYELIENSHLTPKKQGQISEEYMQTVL
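Read-out is FRET at 665 nm (cryptate excitation 337 nm) from a cryptate-tagged anti-cAMP antibody, competed by cell cAMP against cAMP-d2. Compounds are tested on freshly harvested TSHR cells challenged with 4nM TSH (EC80) for 2 hours at 37 deg C.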
The depositor's hits bear a star; u = inconclusive; x = no result given; [ ] = remark or other dose. Unless noted, calls follow the shape of the dose curve; as a rule, active = well fitted curve in the direction sought with a large enough effect; inconclusive = small, poorly fitted or top-dose-only effect, or another doubt; inactive = no such curve, though single readings can be large; an effect the other way counts as inactive or inconclusive.

SMILES	TCR act	N370S GC mod	BRCA1 expr act	GLS inhibitor	p53 reactivator	TSHR antag
C(=N\n1cnnc1)/c1ccc(OCc2cccc3ccccc23)cc1	-1%	-11%	32%	12%	0%	-1
CCOc1cc(C2Nc3ccccc3C(=O)N2Cc2ccco2)ccc1O (stereo not drawn)	x	x	-7%	x	x	x
C/C(=N\Nc1nc2ccccc2[nH]1)c1ccc2c(c1)OCO2	-3%	-9%	-41%	24%	-1%	-8
O=C(Nc1ccc([N+](=O)[O-])cc1)c1ccccc1F	-10%	-13%	4.5µM*	2%	27%	2
O=C(Nc1ccc2nc(-c3ccccc3)[nH]c2c1)c1cccs1	1%	-3%	7.1µM*	1%	5%	3
Cc1ccc(-c2nc(Nc3ccc(N4CCOCC4)cc3)c3ccccc3n2)cc1	-2%	14µM*	-98%	-25%	2%	7
N#Cc1c2ccc(O)cc2n2ccccc12	1%	9%	54%	11µM*	4%	-6
CN(C(=O)/C=C/c1ccc2c(c1)OCO2)c1ccccc1	x	4%	3.2µM*	-11%	26%	-8
COc1cccc(-c2cc(C(=O)N3CCCCC3C)no2)c1 (stereo not drawn)	2%	2%	2.8µM*	-1%	u	-10
c1ccc(-n2nnc(-c3nccs3)n2)cc1	0%	x	2.8µM*	2%	x	x
COc1ccc(C2Nc3ccccc3C(=O)N2Cc2ccccc2)cc1COc1ccc([N+](=O)[O-])c(C)c1 (stereo not drawn)	x	x	0%	x	x	x
COc1cccc(/C=C/c2nc3ccccc3nc2/C=C/c2cccc(OC)c2OC)c1OC	x	x	9%	x	x	x
Cc1cc(Cl)c2oc(C(=O)N(C)C3CCOC3)c(C)c2c1 (stereo not drawn)	1%	-1%	2.5µM*	u	u	-7
CCc1cccc(NC(=O)c2ccc(CNS(=O)(=O)c3ccc4c(c3)C(C)(C)C(=O)N4C)cc2)c1	x	x	x	2%	x	x
COc1ccc(CCn2c(=S)[nH]c(=O)c3nccnc32)cc1OC	x	x	3%	x	x	x
CN1CCc2nc(NC(=O)c3cccc(S(=O)(=O)N4CCc5ccccc54)c3)sc2C1	0%	-4%	-45%	-1%	-3%	-11
N#CC1(O)CCCCC1	x	-1%	x	x	x	x
Cc1nnc(SCc2ccccc2)nc1-c1ccccc1	-3%	x	11µM*	-1%	x	x
Cn1c(Oc2cccc(Cl)c2)nc2c1c(=O)n(Cc1ccccc1Cl)c(=O)n2C	x	x	12%	-1%	x	x
CC(=O)Oc1ccc(/C=N/NC(=S)Nc2ccccc2)cc1	-4%[46.1 µM]	-5%	11µM*	29%	u	-4
Cc1ccc(C2C3=C(CCCC3=O)Nc3[nH]c(=S)[nH]c(=O)c32)cc1 (stereo not drawn)	-7%	12%	1%	u	8%	25
CCCCn1cnc2c(oc3nc4c(cc32)CCCC4)c1=O	-2%	24%	55%	5%	2%	-4
Oc1ccccc1N1CCN(c2nc(-c3cccs3)nc3ccccc23)CC1	3%	4.5µM*	-16%	12%	2%	33
CCn1c(SC(C)C(=O)NCc2ccco2)nnc1-c1ccccc1 (stereo not drawn)	x	x	0%	x	x	x
CC[C@H](C)[C@H](NC(=O)[C@H](CC(=O)O)NC(=O)[C@H](CC(C)C)NC(=O)[C@H](Cc1cnc[nH]1)NC(=O)[C@H](C)NC(=O)[C@H](Cc1ccccc1)NC(=O)[C@H](Cc1ccc(O)cc1)NC(=O)[C@@H](NC(=O)[C@H](C)NC(=O)[C@H](CCC(=O)O)NC(=O)[C@H](CCCCN)NC(=O)[C@H](CC(=O)O)NC(=O)[C@H](CCSC)NC(=O)[C@H](CC(C)C)NC(C)=O)C(C)C)C(=O)N[C@H](C(=O)N[C@@H](Cc1c[nH]c2ccccc12)C(=O)O)[C@@H](C)CC	x	-5%	x	x	x	x
CCOC(=O)c1cnn(-c2ncnc3c2oc2ccccc23)c1N	2%	4%	3.2µM*	0%	u	-2
CCC(=O)Nc1cccc(NC(=O)c2cc3ccccc3o2)c1	4%	6%	u	-2%	u	-5
CN(/N=C/c1ccc2c(c1)OCO2)c1ccccc1	-3%[46.1 µM]	11%	7.1µM*	21%	10µM*	-8
NC(=O)NCCC1=CCCCC1	14%	x	5%	-2%	0%	8
